Source: PubChem BioAssay (Tox21)
Inconclusive results are not listed. Activity calls are given as the source filed them. Unless noted, calls follow the shape of the dose curve; as a rule, active = well fitted curve in the direction sought with a large enough effect in the repeat runs; inconclusive = weak or mixed curves; inactive = no such curve, though single readings can be large; an effect the other way counts as inactive or inconclusive.

How the values were obtained:
[1] = qHTS assay to identify small molecule antagonists of the estrogen receptor alpha (ER-alpha) signaling pathway using the BG1 cell line in the presence of 0.1 nM 17-beta-estradiol - cell viability counter screen (AID 1259241); also: nearly all actives have a fitted effect of over 40% in size
Outline: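 Cytotoxicity counter-screen: live-cell protease activity measured by fluorescence (30 min reagent step) in the same wells. Cells were VM7Luc4E2 with endogenous ER-alpha and ERE-driven luciferase, treated 22 hr at 37C alongside 0.1 nM 17beta-estradiol final.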

[2] = qHTS assay to identify small molecule antagonists of the androgen receptor (AR) signaling pathway using the MDA cell line in the presence of 0.5 nM R1881 - cell viability counter screen (AID 1259242); also: nearly all actives have a fitted effect of over 45% in size
Outline: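 Concentration-response screen of compounds for toxicity in MDA-kb2 reporter cells: 16 hr at 37C with 0.5 nM R1881, endpoint live-cell protease fluorescence measured in the reporter wells.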

[3] = target: Estrogen receptor (Homo sapiens) (UniProt P03372); assay: qHTS assay to identify small molecule antagonists of the estrogen receptor alpha (ER-alpha) signaling pathway using the BG1 cell line in the presence of 0.1 nM 17-beta-estradiol (AID 1259244); also: nearly all actives have a fitted effect of over 50% in size
Chain of Estrogen receptor (Homo sapiens) (P03372 whole entry, looked up): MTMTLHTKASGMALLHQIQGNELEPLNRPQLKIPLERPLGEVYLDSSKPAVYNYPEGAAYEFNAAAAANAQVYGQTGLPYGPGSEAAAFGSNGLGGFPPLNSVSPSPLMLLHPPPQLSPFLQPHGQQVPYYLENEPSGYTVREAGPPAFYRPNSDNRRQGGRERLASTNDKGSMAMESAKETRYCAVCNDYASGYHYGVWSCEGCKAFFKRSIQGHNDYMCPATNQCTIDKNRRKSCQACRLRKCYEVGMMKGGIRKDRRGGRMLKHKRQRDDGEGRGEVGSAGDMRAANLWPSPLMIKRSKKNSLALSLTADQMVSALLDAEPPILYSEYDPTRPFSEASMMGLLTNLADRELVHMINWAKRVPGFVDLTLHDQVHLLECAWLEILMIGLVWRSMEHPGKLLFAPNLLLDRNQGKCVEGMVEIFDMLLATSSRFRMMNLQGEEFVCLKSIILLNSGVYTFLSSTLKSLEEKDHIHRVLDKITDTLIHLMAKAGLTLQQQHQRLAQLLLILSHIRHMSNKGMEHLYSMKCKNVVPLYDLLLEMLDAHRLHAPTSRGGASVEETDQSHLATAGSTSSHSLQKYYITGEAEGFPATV
Outline: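 Compounds were tested against 0.1 nM (final) 17beta-estradiol in VM7Luc4E2 cells, which express full-length ER-alpha and an ERE-luciferase reporter; luminescence was recorded following 22 h exposure.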

[4] = qHTS assay to identify small molecule HDAC inhibitors - cell viability counter screen (AID 1259365); also: series mostly up to about 92 µM; nearly all actives have a fitted effect of over 50% in size
Outline: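 CellTiter-Glo luminescence (30 min, room temperature) reported viability after a 2 h compound exposure at 37 C. Cells: wild-type HCT-116, 1,500 per well, seeded the night before.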

[5] = qHTS assay to identify small molecule agonists of the sonic hedgehog signaling (Shh) pathway - cell viability counter screen (AID 1259366); also: nearly all actives have a fitted effect of over 50% in size; also: potency is read from the fitted curve at half-maximal effect
Outline: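 Cytotoxicity counter screen: CellTiter-Fluor reagent added after 23 h compound exposure, then 1 h at 37C and fluorescence read. Cells were 3T3 Gli1-Luc, seeded 2,000 per well and dosed 4 h post-plating.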

[6] = qHTS assay to identify small molecule agonists of the sonic hedgehog signaling (Shh) pathway (AID 1259368; calls by dose curve;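 also: NIH/3T3-derived 3T3Gli1-Luc cells carrying a stable Gli1-driven firefly luciferase reporter; series mostly up to about 92 µM; nearly all actives have a fitted effect of over 15% in size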)
Outline: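 Hedgehog pathway agonism scored by increased firefly luciferase luminescence in 3T3Gli1-Luc cells treated 24 hr at 37 C; detection used a 30 min room-temperature reagent incubation.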

[7] = target: Estrogen receptor beta (Homo sapiens) (UniProt Q92731); assay: qHTS assay to identify small molecule agonists of the estrogen receptor beta (ER-beta) signaling pathway (AID 1259377; active = well fitted activation curve with a large enough effect in the signal ratio in the repeat runs, not every such curve was filed as active; the % refers to the signal ratio)
Chain of Estrogen receptor beta (Homo sapiens) (Q92731 whole entry, looked up): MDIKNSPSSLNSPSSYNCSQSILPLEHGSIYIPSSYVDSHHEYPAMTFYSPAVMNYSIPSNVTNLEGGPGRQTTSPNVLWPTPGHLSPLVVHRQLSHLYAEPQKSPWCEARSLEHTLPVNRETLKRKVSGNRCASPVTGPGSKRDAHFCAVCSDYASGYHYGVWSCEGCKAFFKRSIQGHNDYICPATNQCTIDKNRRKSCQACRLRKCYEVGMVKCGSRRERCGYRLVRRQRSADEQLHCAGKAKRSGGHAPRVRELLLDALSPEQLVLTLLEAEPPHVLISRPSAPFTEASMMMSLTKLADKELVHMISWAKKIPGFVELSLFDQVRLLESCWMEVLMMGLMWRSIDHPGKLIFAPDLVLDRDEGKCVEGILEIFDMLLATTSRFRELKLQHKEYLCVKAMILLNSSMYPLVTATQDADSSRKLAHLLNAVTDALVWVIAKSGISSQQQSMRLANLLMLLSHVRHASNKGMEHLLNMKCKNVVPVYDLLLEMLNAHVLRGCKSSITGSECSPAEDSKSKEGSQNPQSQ
Outline: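 Ratiometric beta-lactamase FRET read-out came after 2 h substrate loading at room temperature. It followed 16 h compound treatment at 37C of GripTite HEK293T cells carrying a UAS-bla reporter, plated in 2% charcoal-stripped FBS medium.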

[8] = qHTS assay to identify small molecule agonists of the androgen receptor (AR) signaling pathway in the presence of an antagonist - cell viability counter screen (AID 1259379);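 also: MDA-kb2 human breast cancer cells carrying an MMTV luciferase reporter; series mostly up to about 92 µM; nearly all actives have a fitted effect of over 25% in size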
Outline: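 MDA-kb2 viability measured by CellTiter-Fluor fluorescence in the same wells as the luciferase signal; nilutamide 3.0uM final; 15-point compound titration; 16 hr at 37C.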

[9] = target: Androgen receptor (Homo sapiens) (UniProt P10275); assay: qHTS assay to identify small molecule agonists of the androgen receptor (AR) signaling pathway in the presence of an antagonist (AID 1259381; calls by dose curve; also: nearly all actives have a fitted effect of over 15% in size)
Chain of Androgen receptor (Homo sapiens) (P10275 whole entry, looked up): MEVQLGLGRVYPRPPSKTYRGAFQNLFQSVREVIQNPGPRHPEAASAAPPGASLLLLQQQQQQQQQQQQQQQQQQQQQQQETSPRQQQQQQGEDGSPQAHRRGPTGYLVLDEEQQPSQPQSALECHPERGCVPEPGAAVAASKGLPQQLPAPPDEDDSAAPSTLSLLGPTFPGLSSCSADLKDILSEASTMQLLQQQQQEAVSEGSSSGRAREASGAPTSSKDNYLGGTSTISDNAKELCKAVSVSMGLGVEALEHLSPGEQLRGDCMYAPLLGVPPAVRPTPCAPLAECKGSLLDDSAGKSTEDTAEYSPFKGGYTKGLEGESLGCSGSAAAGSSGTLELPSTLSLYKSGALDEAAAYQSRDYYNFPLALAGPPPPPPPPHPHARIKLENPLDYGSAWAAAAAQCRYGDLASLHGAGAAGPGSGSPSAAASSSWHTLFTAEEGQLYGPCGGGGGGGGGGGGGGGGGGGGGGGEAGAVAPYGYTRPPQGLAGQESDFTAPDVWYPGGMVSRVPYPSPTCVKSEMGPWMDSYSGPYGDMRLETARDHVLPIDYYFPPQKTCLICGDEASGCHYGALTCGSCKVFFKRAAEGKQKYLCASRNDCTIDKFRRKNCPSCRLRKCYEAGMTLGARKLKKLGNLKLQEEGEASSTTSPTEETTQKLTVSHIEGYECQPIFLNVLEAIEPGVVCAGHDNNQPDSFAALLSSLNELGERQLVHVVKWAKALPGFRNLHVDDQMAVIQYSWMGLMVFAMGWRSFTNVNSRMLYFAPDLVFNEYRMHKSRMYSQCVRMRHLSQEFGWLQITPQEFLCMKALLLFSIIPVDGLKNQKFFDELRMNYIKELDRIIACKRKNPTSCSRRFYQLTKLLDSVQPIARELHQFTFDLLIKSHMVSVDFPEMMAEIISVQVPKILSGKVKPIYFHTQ
Outline: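 Luminescent ONE-Glo read, 30min at room temperature, follows 16hr compound exposure (15 concentrations) of MDA-kb2 cells at 37C, 0% CO2, with nilutamide added at 3.0uM final.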

[10] = target: Estrogen receptor (Homo sapiens) (UniProt P03372); assay: qHTS assay to identify small molecule agonists of the estrogen receptor alpha (ER-alpha) signaling pathway in the presence of an antagonist (AID 1259383; calls by dose curve; also: nearly all actives have a fitted effect of over 15% in size; also: potency is read from the fitted curve at half-maximal effect; as to activation: top concentration of the series differs between compounds)
Outline: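 Quantitative HTS confirmation: compounds titrated at 15 concentrations onto estrogen-deprived VM7Luc4E2 cells carrying a four-ERE luciferase construct, with ICI-182,780 present at 10.0nM final. Signal is luminescence after 22hr exposure.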

[11] = qHTS assay to identify small molecule agonists or antagonists of the thyroid stimulating hormone receptor (TSHR) signaling pathway - wild type cell line counter screen (AID 1259384; calls by dose curve)
Outline: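 Wild-type Hek293 cells, 800/well, 18 h at 37C, then compound with Ro20-1724 for 30 min RT. cAMP by HTRF (cAMP-d2/anti-cAMP cryptate), 1 h RT, fluorescence read. 15 concentrations, triplicates.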

[12] = target: Thyrotropin receptor (Homo sapiens) (UniProt P16473); assay: qHTS assay to identify small molecule antagonists of the thyroid stimulating hormone receptor (TSHR) signaling pathway (AID 1259385; calls by dose curve; also: nearly all actives have a fitted effect of over 20% in size; also: potency is read from the fitted curve at half-maximal effect)
Chain of Thyrotropin receptor (Homo sapiens) (P16473 whole entry, looked up): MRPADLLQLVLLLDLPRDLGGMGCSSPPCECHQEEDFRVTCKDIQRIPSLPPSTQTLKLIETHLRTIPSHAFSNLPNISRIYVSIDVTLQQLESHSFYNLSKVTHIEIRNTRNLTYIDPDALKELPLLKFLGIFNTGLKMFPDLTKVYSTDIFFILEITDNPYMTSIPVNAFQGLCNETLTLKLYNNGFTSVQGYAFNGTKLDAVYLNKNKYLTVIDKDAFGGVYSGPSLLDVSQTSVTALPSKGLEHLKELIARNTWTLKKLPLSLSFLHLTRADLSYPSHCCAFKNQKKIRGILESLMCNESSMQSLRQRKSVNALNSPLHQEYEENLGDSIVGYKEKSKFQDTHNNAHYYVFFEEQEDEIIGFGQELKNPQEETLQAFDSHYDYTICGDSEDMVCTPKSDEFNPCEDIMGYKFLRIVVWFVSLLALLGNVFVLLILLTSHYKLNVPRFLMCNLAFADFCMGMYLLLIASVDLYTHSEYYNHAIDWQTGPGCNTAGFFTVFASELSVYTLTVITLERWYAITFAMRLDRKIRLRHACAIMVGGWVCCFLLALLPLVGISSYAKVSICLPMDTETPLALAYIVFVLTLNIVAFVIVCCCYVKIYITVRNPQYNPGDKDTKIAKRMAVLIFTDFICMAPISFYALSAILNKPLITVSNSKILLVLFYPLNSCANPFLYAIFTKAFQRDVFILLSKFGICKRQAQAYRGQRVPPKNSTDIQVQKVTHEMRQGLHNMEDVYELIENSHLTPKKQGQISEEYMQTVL
Outline: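 TSHR-HEK293 cells (800/well) plated 18 h, then compounds with Ro20-1724 and TSH at 1.5 ng/mL final, 30 min at room temperature. cAMP quantified by HTRF (cAMP-d2/anti-cAMP-cryptate, 1 h); 15 concentrations in triplicate.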

[13] = qHTS assay to identify small molecule HDAC inhibitors (AID 1259364);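 also: wild-type HCT-116 cells with endogenous class I/II HDAC activity; top concentration of the series differs between compounds; nearly all actives have a fitted effect of over 45% in size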
Outline: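 Screening used wild-type human colon HCT-116 cells incubated overnight, dosed with compounds for 2 hours, and assayed with a homogeneous luminogenic HDAC I/II reagent for 30 minutes at room temperature.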

[14] = qHTS assay to identify small molecule antagonists of the sonic hedgehog signaling (Shh) pathway - cell viability counter screen (AID 1259367); also: nearly all actives have a fitted effect of over 55% in size; also: potency is read from the fitted curve at half-maximal effect
Outline: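 Fluorescence read-out (CellTiter-Fluor, 1 hr at 37C) taken after 23 hr compound treatment of 3T3 Gli1-Luc cells stimulated with conditioned medium. Cells were seeded at 2,000 per well and pre-incubated 4 hr.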

[15] = qHTS assay to identify small molecule antagonists of the sonic hedgehog signaling (Shh) pathway (AID 1259369; calls by dose curve; also: nearly all actives have a fitted effect of over 45% in size; also: potency is read from the fitted curve at half-maximal effect)
Outline: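 NIH/3T3 stable Gli1-Luc clone, 2,000 cells/well, 4hr settle; cpd + conditioned medium 24hr; Luc reagent 30min RT; luminescence.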

[16] = qHTS assay to identify small molecule antagonists of the estrogen receptor beta (ER-beta) signaling pathway - cell viability counter screen (AID 1259382); also: series mostly up to about 92 µM; nearly all actives have a fitted effect of over 55% in size
Outline: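 Readout: luminescence, CellTiter-Glo, same wells as bla assay. System: ER-beta-UAS-bla GripTite HEK293T, 2% charcoal-stripped FBS. Exposure: compounds plus 1nM 17-beta-estradiol, 16 hr, 37C.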

[17] = target: Estrogen receptor beta (Homo sapiens) (UniProt Q92731); assay: qHTS assay to identify small molecule antagonists of the estrogen receptor beta (ER-beta) signaling pathway (AID 1259378; active = well fitted inhibition curve with a large enough effect in the signal ratio in the repeat runs, not every such curve was filed as active; the % refers to the signal ratio)
Outline: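 ER-beta-UAS-bla HEK293T cells in 2% charcoal-stripped FBS medium treated with compound plus 1nM final 17-beta-estradiol for 16 hr at 37C. Beta-lactamase reporter read by FRET substrate fluorescence after 2 hours at room temperature.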

[18] = qHTS assay to identify small molecule agonists of the estrogen receptor beta (ER-beta) signaling pathway - cell viability counter screen (AID 1259380); also: nearly all actives have a fitted effect of over 30% in size
Outline: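 Measured: luminescence from CellTiter-Glo after 30 min at room temperature, added to wells already read for the LiveBLAzer FRET reporter (2 hr substrate); ER-beta-UAS-bla HEK293T cells had 16 hr compound treatment at 37C, 5% CO2.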

[19] = qHTS assay to identify small molecule phospholipidosis (PLD) inducers (AID 1259344; active = well fitted curve in the direction sought with a large enough effect; an effect the other way counts as inactive or inconclusive)
Outline: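 Read-out is LipidTOX Red fluorescence (ex 595/em 615) imaged in HepG2 cells after 24 h compound exposure at 37 C, with Hoechst nuclear counterstain (ex 352/em 461) allowing per-cell normalisation.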

Measured: Potency

O=C(Nc1ccccc1)c1ccccc1I
inactive: [1] | [2] | [3] | [4] | [5] | [6] | [7] | [8] | [9] | [10] | [11] | [12]

Nc1c(Br)cc([N+](=O)[O-])cc1[N+](=O)[O-]
active: [15] 31 µM
inactive: [1] | [2] | [3] | [13] | [4] | [14] | [6] | [9] | [16] | [10] | [11] | [12]

N#CCBr
inactive: [1] | [2] | [3] | [13] | [4] | [5] | [6] | [7] | [17] | [8] | [18] | [16] | [10] | [11]

O=C(O)C(Br)CBr (stereo unspecified)
inactive: [1] | [2] | [3] | [13] | [5] | [14] | [7] | [17] | [8] | [18] | [10] | [11] | [12]

COP(=S)(OC)Oc1c(Cl)cc(C)cc1Cl
inactive: [1] | [2] | [3] | [13] | [5] | [14] | [6] | [7] | [17] | [8] | [18] | [16] | [10] | [11]
active: [12] 54.5 µM

CCCSC(=O)Cl
inactive: [1] | [2] | [3] | [13] | [5] | [14] | [6] | [15] | [7] | [17] | [8] | [16] | [10] | [11] | [12]

O=P(O)(Oc1ccccc1)Oc1ccccc1
inactive: [1] | [2] | [3] | [13] | [5] | [14] | [6] | [15] | [17] | [8] | [18] | [16] | [10] | [11]

CC(C)CC(N(C)C)C1(c2ccc(Cl)cc2)CCC1 (stereo unspecified)
inactive: [1] | [2] | [19] | [13] | [4] | [5] | [14] | [6] | [15] | [7] | [17] | [8] | [16] | [11]

CC(C)CC#N
inactive: [1] | [2] | [3] | [13] | [4] | [6] | [15] | [7] | [8] | [18] | [9] | [10] | [11] | [12]
active: [14] 27.9 µM

CCOC(=O)C(c1c(O)c2ccccc2oc1=O)c1c(O)c2ccccc2oc1=O
inactive: [1] | [2] | [3] | [13] | [4] | [6] | [7] | [8] | [9] | [10] | [11]

CCCCOC(=O)c1ccccc1N
inactive: [1] | [2] | [13] | [4] | [5] | [14] | [6] | [15] | [7] | [17] | [8] | [16]

CC(C=O)Cc1ccc2c(c1)OCO2 (stereo unspecified)
inactive: [1] | [2] | [13] | [4] | [5] | [14] | [6] | [15] | [17] | [8] | [18] | [11] | [12]

CCOP(=S)(Oc1cnc(C(C)(C)C)nc1)OC(C)C (stereo unspecified)
inactive: [1] | [2] | [13] | [4] | [5] | [14] | [6] | [15] | [8] | [16] | [11]

CCCCCCBr
inactive: [1] | [2] | [13] | [4] | [5] | [14] | [6] | [15] | [8] | [16] | [11]

COC(C)(C)C
inactive: [1] | [2] | [13] | [4] | [5] | [14] | [6] | [7] | [17] | [8] | [18] | [16] | [11]

C[C@H]1CCC[C@H](O)CCCCCc2cc(O)cc(O)c2C(=O)O1
active: [10] 0.0616 µM
inactive: [1] | [2] | [19] | [13] | [4] | [6] | [18] | [16] | [11] | [12]

CC1(C(=O)Nc2ccc(O)c(Cl)c2Cl)CCCCC1
inactive: [1] | [2] | [13] | [4] | [6] | [8] | [18] | [16]
active: [5] 43.3 µM | [14] 43.3 µM

Cc1ccccc1CO[C@@H]1C[C@@]2(C(C)C)CC[C@]1(C)O2
inactive: [1] | [2] | [13] | [4] | [5] | [14] | [6] | [15] | [8] | [18] | [9] | [16] | [11]

CN(N=O)C(N)=O
inactive: [1] | [2] | [13] | [4] | [5] | [14] | [6] | [15] | [7] | [17] | [8] | [18] | [16]

OC(c1ccccc1)(c1ccccc1)C1CCNCC1
inactive: [1] | [2] | [19] | [13] | [4] | [6] | [7] | [17] | [8] | [18] | [16] | [11]

Cc1cnc[nH]1
inactive: [1] | [2] | [13] | [4] | [5] | [14] | [6] | [15] | [7] | [17] | [8] | [18] | [9] | [16] | [11] | [12]
